Measured values published in PubChem BioAssay AID778 (Sanford-Burnham Center for Chemical Genomics, 2007).
Out of some 96,000 compounds screened, about 20,000 (21%) were called active. These entries were drawn from the full list. A number with no mark means an inactive call.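 How the source made its calls: active means CYP2C19 inhibition above a set limit at 5 µM in the primary screen (cut at about 50% in these data); inactive means the rest.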

Each compound was assayed against Cytochrome P450 2C19 (Homo sapiens) (UniProt P33261) (assay: blockers of cytochrome P450 2C19 activity – biochemical, luminescence, ADME assay, primary screen (AID 778;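 further: plate controls were negative control wells for no effect and 2.5 mM tranylcypromine positive control for full effect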)). Conditions: CYP2C19 Supersomes, luciferin-H EGE luminescence, 30 min; at 5 µM; active compounds read high.
Chain of Cytochrome P450 2C19 (Homo sapiens) (P33261 whole entry, looked up): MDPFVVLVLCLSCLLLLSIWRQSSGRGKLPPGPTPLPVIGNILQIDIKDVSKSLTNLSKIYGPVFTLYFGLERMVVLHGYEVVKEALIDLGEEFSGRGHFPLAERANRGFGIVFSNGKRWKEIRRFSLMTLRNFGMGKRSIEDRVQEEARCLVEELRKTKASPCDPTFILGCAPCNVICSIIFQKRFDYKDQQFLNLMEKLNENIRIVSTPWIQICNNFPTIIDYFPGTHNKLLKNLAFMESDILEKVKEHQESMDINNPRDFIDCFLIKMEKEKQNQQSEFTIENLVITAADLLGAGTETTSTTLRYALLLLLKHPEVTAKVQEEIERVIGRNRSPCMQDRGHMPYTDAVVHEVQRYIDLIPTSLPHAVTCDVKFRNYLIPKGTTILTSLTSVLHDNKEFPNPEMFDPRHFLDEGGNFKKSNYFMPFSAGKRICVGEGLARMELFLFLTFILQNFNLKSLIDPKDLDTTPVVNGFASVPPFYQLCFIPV

Structure (SMILES) | inhibition
O=C1Nc2ccc(Br)cc2/C1=N/N=C/C1=C(N2CCOCC2)C(=C\c2ccccc2)/CC1 | -1.8%
COC(=O)[C@H](C)NC(=O)Nc1ccc(OC(F)(F)F)cc1 | 9.5%
CCC(C)(C(=O)NC1CCCC1)N(C(=O)CNC(C)=O)c1ccc(C)cc1 (centres undefined) | 21.1%
CCCC(=O)Nc1ccc2c(c1)nc1n2CCSC1 | -2.8%
Nc1nonc1-c1noc(-c2ccc(Br)o2)n1 | 47.6%
COc1ccc(-c2nc(CS(=O)CC(=O)N3CCc4ccccc4C3)c(C)o2)cc1 (centres undefined) | 17.7%
c1ccc2cc3[nH]c(CN4CCCCC4)nc3cc2c1 | 82.7% (active)
CCC(C)(C)n1nnnc1C(c1cccs1)N1CCN(Cc2ccccc2)CC1 (centres undefined) | 61.8% (active)
O=C(NC1CCCCC1)C1c2ccccc2C(=O)N1Cc1ccco1 (centres undefined) | 12.4%
COc1cc(-c2nnc(Cn3cc(C(F)(F)F)ccc3=O)o2)cc(OC)c1OC | 8.6%
Cc1c(NC(=O)/C=C/C(=O)O)cccc1[N+](=O)[O-] | 26.2%
Cc1nnc(C)n1/N=C/c1ccc(C(C)C)cc1 | 10.5%
Fc1ccc2nc(-c3ccccc3)nc(SCc3nnc(-c4ccccc4)o3)c2c1 | 3.2%
CCC1C(C#N)=C(SC)NC2=C1C(=O)CC(C)(C)C2 (centres undefined) | 12.7%
COc1ccccc1N1CC(C(=O)Nc2ccc(S(=O)(=O)N3CCOCC3)cc2)CC1=O (centres undefined) | -1.1%
CCCS(=O)(=O)N1CCCC(C(=O)NCc2ccco2)C1 (centres undefined) | -10.8%
Cc1nc(NC(=O)c2cccc(Cl)c2)sc1-c1csc(Nc2cccc(Cl)c2)n1 | -18.9%
O=C(COC(=O)c1ccc(Oc2ccccc2)cc1)Nc1nnc(-c2ccccc2)o1 | 34.2%
Cc1noc(NS(=O)(=O)c2ccc(NC(=O)C34CCC(CC3)C4)cc2)c1C | -12.3%
Cc1cc(C(F)(F)F)n2ncc(-c3ccccc3)c2n1 | 21.2%
Oc1ccc(Cl)cc1/C=N/c1nc2ccccc2[nH]1 | -20.9%
Cc1ccc(C)c(N2CCN(S(=O)(=O)c3ccc4c(c3)oc(=O)n4C)CC2)c1 | 4.3%
Cc1ccc2[nH]c(=O)c(CN(CCCN(C)C)C(=O)Nc3cccc(Cl)c3)cc2c1 | -4.4%
COc1ccc(S(=O)(=O)Nc2ccc(S(=O)(=O)N3CCCCC3)cc2)cc1OC | 52.3% (active)
CCC(C)Sc1nc2c(c(=O)[nH]c(=O)n2C)n1CC(O)COc1cccc2ccccc12 (centres undefined) | 14.5%

Structure (SMILES) | inhibition
CCOC(=O)c1ccc(NC(=O)CSc2ncccn2)cc1 | 26.9%
O=C(CSc1nnc(-c2cccs2)n1Cc1ccccc1)N1CCc2ccccc2C1 | 31.9%
O=C(CSc1nnc(-c2ccccc2)o1)N1CCOCC1 | -12.3%
COc1ccc(NC(=O)Nc2ccc3nc(C)c(C)nc3c2)cc1 | 3.2%
N#C/C(=C(/O)COc1cccc2ccccc12)c1nc2ccccc2[nH]1 | 12%
Cn1c(=O)c2c(ncn2CC(COCc2ccccc2Cl)OCc2ccccc2Cl)n(C)c1=O (centres undefined) | 49.2%
Cc1ccc(S(=O)(=O)NCc2csc(C)n2)c(C)c1 | 13.3%
CN(C(=O)COc1nnc(-c2cccs2)c(-c2cccs2)n1)c1ccccc1 | 75.5% (active)
CSCCC(NC(N)=O)C(=O)N(C)CC(=O)Nc1ccc(C)cc1 (centres undefined) | 3.3%
COc1ccccc1CSc1nc2ccccc2[nH]1 | 51.7% (active)
CN(C)S(=O)(=O)c1ccc(Oc2ccc(S(=O)(=O)N(C)C)cc2)cc1 | 19.7%
CCS(=O)(=O)N1CCC(C(=O)N2CCN(c3ccccc3)CC2)CC1 | -1%
NS(=O)(=O)c1ccc(Nc2nc(-c3ccccc3)cs2)cc1 | 28.5%
CCN(c1ccc2c(c1)OCO2)S(=O)(=O)c1cc(Br)cc2c1N(C(=O)C1CC1)CC2 | 51.5% (active)
COc1ccc(Nc2oc(-c3ccccc3Cl)nc2C#N)cc1 | 1.2%
Cc1cnc(NC(=O)C2CCCC2)s1 | 17.5%
c1coc(CNc2ncnc3ccccc23)c1 | -3.8%
Cc1cc(C)nc(NC(=O)Nc2ccccc2C(F)(F)F)n1 | 21%
Cc1ccc(NC(=S)Nc2ncccc2C)c(C)c1 | 86.3% (active)
CC(C)(C)c1cc2cccnc2n1Cc1ccccc1 | 13.8%
O=c1c2ccccc2nc2n1C(CSCc1cccc(C(F)(F)F)c1)CS2 (centres undefined) | 84.1% (active)
CCc1ccc(/C=N/NC(=O)c2ccc(OC3CCCC3)cc2)s1 | 25.8%
Cc1ccc(-c2nc3ccccc3[nH]2)cc1N | 47%
CCCOc1cccc(C(=O)Nc2nnn(CCC)n2)c1 | 57.8% (active)
O=C(Nc1ccccc1Cl)O/N=C(/c1ccccc1)c1ccccn1 | 21.3%

Structure (SMILES) | inhibition
CN1CCN(S(=O)(=O)c2ccc(NC(=O)C3CCCO3)cc2)CC1 (centres undefined) | 3.5%
C=C(C)C(=O)Nc1cccc(C(C)=O)c1 | -1.5%
O=C1CC(Cc2ccccc2)C(=O)N1c1ccc(Cl)cn1 (centres undefined) | 59.4% (active)
O=C(NCc1ccco1)c1ccc(CS(=O)(=O)Cc2ccc(F)cc2)o1 | 42.4%
O=C(Cc1ccc2c(c1)CCCC2)Nc1ccccc1Cl | 27.1%
Cc1nnc(NC(=O)CSc2nccn2-c2cccc(C)c2C)s1 | 13.4%
COC(=O)c1sc(=S)n(-c2ccc(Cl)cc2)c1C | 62.9% (active)
CCCOn1c(-n2nc(C)cc2C)nc2ccccc2c1=O | 47.2%
CC(NC(=O)c1ccco1)C(=O)Nc1nc(-c2ccccn2)cs1 (centres undefined) | 6%
CC1(C)CC(=O)C=C(NCc2ccncc2)C1 | 31.5%
COc1ccc(CNC(=O)c2c(C)cc(=O)oc2C)cc1OC | 5.4%
CCOC(=O)N1CCN(CC(=O)c2ccc3c(c2)CCN3)CC1 | 34.1%
Cc1nn(C)cc1C(=O)NNC(=S)Nc1ccc(Cl)cc1 | 8.5%
CC1CN(C(=O)CN2C(=O)NC(C)(c3ccccc3)C2=O)CC(C)O1 (centres undefined) | -12.4%
Cc1cc(N2C(=O)C(=O)/C(=C(/O)c3ccc(Cl)cc3)C2c2cccc(Br)c2)no1 (centres undefined) | -6.1%
CCc1ccccc1NC(=O)CSc1nnc([C@@H](NC(=O)OC(C)(C)C)C(C)CC)o1 (some centres undefined) | 59.4% (active)
Cc1cccc(N2CCN(C(=O)c3cnn4c(C(F)F)cc(-c5ccccc5)nc34)CC2)c1C | 51% (active)
CCOC(=O)C1CCN(C(=O)CSc2cc(=O)n(C)c3ccccc23)CC1 | 2.4%
Cc1cc(C)c([N+](=O)[O-])cc1-c1ccc(/C=N/NC(=O)c2nonc2N)o1 | 3.8%
O=C(NCc1ccccc1)C1C(=O)N(Cc2ccccc2)C(=O)C1C1(O)CCCC1 (centres undefined) | 91.9% (active)
O=C(NCC1CCCO1)c1ccc2ccccc2n1 (centres undefined) | -2.7%
CC(C)c1ccc(N2CCN(C(=O)c3ccccc3NC(=O)/C=C(\C(=O)O)c3ccccc3)CC2)cc1 | 21.7%
COC(=O)c1sccc1N/N=C(\C)c1ccc(F)c(Cl)c1 | -0.3%
COc1ccccc1C1C2=C(COC2=O)Nc2cc3c(cc21)OCO3 (centres undefined) | 91.7% (active)
CCN(CC)C(=O)CSc1nnc(-c2ccc(S(=O)(=O)NCc3ccccc3Cl)cc2)o1 | 65.4% (active)

Structure (SMILES) | inhibition
CCC(=O)N1c2ccc(S(=O)(=O)CCC(=O)N3CCN(c4ccccc4)CC3)cc2CC1C (centres undefined) | 26.2%
O=[N+]([O-])c1ccccc1OCCCCN1CCCCC1 | 1%
O=C1C(C=NCC2CCCO2)=C(O)c2ccccc21 (centres undefined) | 8.1%
CCOC(=O)CN1C(=O)C(=O)c2cc(C)ccc21 | -2.2%
O=C1CC(c2ccccc2)C(=O)N1c1cccc(O)c1 (centres undefined) | 60.7% (active)
CC(C)CCOc1ccc(C(=O)C[N+]2(C)CCOCC2)cc1 | 12%
Cn1c(-c2ccc(F)cc2)cnc1SCC(=O)NCc1ccco1 | 10.8%
Cc1ccc(N(Cc2ccc(C(=O)Nc3ccccc3C(=O)NCc3ccco3)cc2)S(C)(=O)=O)cc1C | 87.7% (active)
CN(Cc1ccccc1)C(=O)CCNC(=O)Cn1cnc2ccccc2c1=O | -11.7%
O=C(Oc1ccccc1)Oc1ccc2c(c1)oc(=O)c1ccccc12 | -10.9%
O=C(Cn1nnc(-c2ccccc2)n1)NCc1ccccc1 | 45.4%
CC(C)c1nc2oc3c(N4CCN(C)CC4)ncnc3c2c2c1CCC2 | 22.2%
CCOC(=O)c1[nH]c2ccc(C)cc2c1N=C(C)N(C)C | -13%
Cc1ccc(C)n1C(Cc1ccccc1)C(=O)O (centres undefined) | 8.1%
CC(=O)OC(C(=O)NC1CCCCC1)c1ccccc1 (centres undefined) | 20.2%
C=CCNC(=O)c1cc(-c2ccccc2O)on1 | 45.7%
FC(F)(F)c1cc(-c2cccs2)nc(NCc2ccco2)n1 | 20.5%
CCN1C(=O)c2cccc3c(N)ccc1c23 | 23.7%
CCCCc1nc2c(=O)[nH]c3ccccc3c2o1 | -9.6%
CN(C)c1ccnc2sc3c(=O)n(Cc4ccccc4)cnc3c12 | 27.4%
COc1ccc(CCNC(=O)CN2CCC(n3nnc4cc(F)ccc43)CC2)cc1OC | 22.7%
COc1ccc(-n2nnnc2SCc2nc(N)nc(N3CCOCC3)n2)cc1 | 22.5%
CCc1ccccc1NC(=O)CN(C)S(=O)(=O)c1ccc2c(c1)c(=O)n(C)c(=O)n2C | 7.1%
NC(=O)c1nsc(C(=O)N(CC(=O)NCc2ccc(F)cc2)Cc2ccco2)c1N | 21.3%
